# Bioassay records deposited in PubChem by The Scripps Research Institute Molecular Screening Center.
# Only some compounds are listed: those with a hit (about 4.8% of all), similar ones and a draw of the others.
# hgDAF12 agonist: agonists of H. glycines DAF-12 nuclear receptor | HEK293 GAL4-hgDAF12 UAS-luciferase reporter, agonist luminescence; normalized to butyrate control | activation, % at 6.8 µM | 1.8% of 370,000 active;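 active = activation above a cutoff set at the mean of all screened compounds plus 3 SD, cut at about 10% in these data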;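 note: 0% = DMSO wells and 100% = sodium butyrate wells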
# DAX1 inh-1: inhibits human nuclear receptor DAX1 | P51843 | HEK293 Gal4-DAX1 luciferase reporter, luminescence | inhibition, % at 6.75 µM | 0.99% of 340,000 active;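 active = inhibition above the mean over all tested compounds plus 3 SD, cut at about 4.2% in these data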;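 note: 0% = DAX1-transfected cells with DMSO and 100% = empty-vector control cells with DMSO; inhibition shows as a rise in luminescence from relieved DAX1 repression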
# Target sequence (P51843 207-470 limits assumed): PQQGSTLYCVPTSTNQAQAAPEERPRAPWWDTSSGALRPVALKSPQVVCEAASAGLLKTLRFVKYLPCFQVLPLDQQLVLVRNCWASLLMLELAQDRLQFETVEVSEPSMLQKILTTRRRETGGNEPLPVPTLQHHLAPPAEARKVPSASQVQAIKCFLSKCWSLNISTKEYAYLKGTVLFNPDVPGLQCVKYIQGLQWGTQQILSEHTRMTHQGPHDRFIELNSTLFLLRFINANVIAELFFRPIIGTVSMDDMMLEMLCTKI
# SMARCA2 activ: SMARCA2 function activation, primary screen | MG213 cells, MMTV-luciferase reporter, dexamethasone, overnight | activation, % at 9.1 µM | 1% of 370,000 active | AID 652017; in the data active = activation above about 7.8%;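 note: 0% = vehicle wells and 100% = reference activator wells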
# hcDAF12 agonist: activators of H. contortus DAF-12 nuclear receptor; HEK293 hcDAF-12 lit1-tk-luc reporter, luminescence; 0% DMSO, 100% Δ7-dafachronic acid; activation, % at 6.8 µM; 1.4% of 370,000 active; AID 652067;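 active = activation above the mean of all tested compounds plus 3 SD, cut at about 5.5% in these data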;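 note: 100% = response to 3 µM Δ7-dafachronic acid high control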
# DAX1 inh-2: DAX1 (NR0B1) inhibition, primary screen; HEK293T StAR-luciferase reporter, SF-1/DAX-1 repression relief; inhibition, % at 6.8 µM; 1.1% of 370,000 active;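 active = inhibition above the mean over all tested compounds plus 3 SD, cut at about 3.6% in these data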;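 note: 0% = DAX-1 cells with DMSO and 100% = cells lacking DAX-1 with DMSO; higher inhibition means more luminescence from relief of DAX-1 repression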
# ssDAF-12 act: S. stercoralis DAF-12 activation, primary screen. 1% of 370,000 active. HEK293 ssDAF-12/GRIP1 lit1-tk-luc reporter, luminescence; % of 3 µM dafachronic acid response. activation, % at 6.8 µM. AID 652126;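 active = activation above the mean over all tested compounds plus 3 SD, cut at about 0.9% in these data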;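 note: 0% = DMSO-only wells and 100% = 3 µM delta7-dafachronic acid wells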
# SMARCA2 conf: SMARCA2 activation, confirmation screen. shares compounds with SMARCA2 activ. MG213 cells, MMTV-luciferase with dexamethasone, luminescence, overnight; MG213 cells expressing E1A, Rb sequestered; DMSO wells 0%, reference activator 100%. activation, % at 9.1 µM. 30% of 3,500 active. AID 652260;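 active = activation above its plate's cutoff, the mean activation of tested wells plus 3 SD, cut at about 7.9% in these data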
# GAL4-VP16 Luc: activates GAL4-VP16 luciferase, flagging SMARCA2 activator hits. HEK293 GAL4-VP16 pG5luc reporter, luciferase luminescence; scaled: DMSO wells 0%, SAHA wells 100%. AID 686939. 41% of 3,500 active. activation, % at 9.1 µM. shares compounds with SMARCA2 activ;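 active = activation above the solvent-only control well mean plus 3 SD, averaged across control plates, cut at about 5.2% in these data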
# An asterisk follows results filed as active; nt = no result given.
SMILES,hgDAF12 agonist,DAX1 inh-1,SMARCA2 activ,hcDAF12 agonist,DAX1 inh-2,ssDAF-12 act,SMARCA2 conf,GAL4-VP16 Luc
O=C(Nc1nc2ncccn2c1-c1ccc(F)cc1)C1CC1,-1,nt,8.7*,-3,0,-1,-2,0
Cc1ccc(/C=C2\C(=O)Nc3ccccc32)o1,2,1,0,5,0,0,nt,nt
COc1ccc(C(=O)Nc2ccc(NC(=O)c3ccccc3F)cn2)cc1,-1,-2,-1,-4,-1,-2,nt,nt
COc1ccc(-c2ccc(C(=O)Nc3ccc(NC(C)=O)cc3)c3occc23)c(C)c1,1,nt,1,0,-1,-1,nt,nt
Nc1[nH]c(C(=O)c2ccccc2)c(-c2ccccc2C(F)(F)F)c1C(=O)NCc1cccc2ccccc12,5,nt,-2,3,0,-1,nt,nt
Cc1occc1C(=O)N/N=C/C=C\c1ccccc1[N+](=O)[O-],5,nt,8.9*,-1,0,-1,-3,1
O=C(CCc1ccccc1O)N/N=C/c1ccc(Sc2cccc3cccnc23)o1,-1,-1,-1,-1,0,-1,nt,nt
CC(=O)Nc1sc(N/N=C\c2ccc(O)cc2)nc1-c1cccs1,7,1,5,2,1,1,nt,nt
Cc1ccc2nsnc2c1S(=O)(=O)NCCc1c(C)[nH]c2ccc(F)cc12,1,1,-2,-2,0,-2,nt,nt
CCN(CC)CCNc1nc(SC)nc2sc3c(c12)CCN(C)C3,2,0,9.2*,0,0,-1,8,0
Cc1cccc(NC(=O)CSc2nnnn2-c2cccnc2)c1,-3,2,5,0,0,-1,nt,nt
CN(C)S(=O)(=O)c1cc(NC(=O)CN2CCCc3ccccc32)ccc1Cl,0,0,-4,2,-1,-1,nt,nt
CCCCCCSc1ccc(-c2nc3ccccn3c2NCCCC)cc1,3,0,3,-2,0,-1,nt,nt
CS(=O)(=O)c1cccc(OCCCN2CCC(C(O)(c3ccccc3)c3ccccc3)CC2)c1,0,nt,-1,1,1,-1,nt,nt
c1cc(-c2ccc(N3CCOCC3)cc2)n2ccnc2c1,5,nt,-3,0,2,-1,nt,nt
CC1CCCCN1S(=O)(=O)c1coc(C(N)=O)c1 (centres undefined),0,2,-2,-1,0,-1,nt,nt
CN(Cc1ccc(Cl)cc1Cl)C(=O)C1CSC2(C)CCC(=O)N12 (centres undefined),-2,0,-5,0,-2,-1,nt,nt
CCc1c(C)nc2cc(-c3ccc(OC)cc3)[nH]n2c1=O,5,0,8.9*,0,2,-1,11*,11*
CCc1nnc(NC(=O)CCC(=O)N2CCN(S(=O)(=O)c3ccc(OC)cc3)CC2)s1,-1,0,0,-1,1,-1,nt,nt
Cc1ccc(N(C(=O)c2csnn2)C(C(=O)NC2CCCCC2)c2cccnc2)cc1 (centres undefined),4,1,9.6*,0,0,-1,-2,4
CCOC(=O)N1Cc2cc3ccccc3nc2C1,9,3,8.9*,4,2,0.9*,8,10*
O=C(NCc1ccc(F)cc1)Nc1ccccc1,9,1,0,1,2,0,nt,nt
Cc1ccc(NC(=O)COC(=O)c2ccccc2Nc2ccccc2)cc1,-1,-1,-3,0,0,-1,nt,nt
COc1ccc(C2=Nn3c(nnc3-c3ccco3)SC2)cc1OC,-5,2,8.2*,-3,0,-2,13*,9.2*
O=C(O)c1ccccc1C(=O)NNc1cccc(Cl)n1,6,3,8.6*,3,1,-1,-1,4
O=C(CSC1=Nc2ccccc2C2=NC(Cc3c[nH]c4ccccc34)C(=O)N12)NC1CCCCC1 (centres undefined),3,-2,8.6*,3,0,-1,1,0
COc1ccc(NC(=O)Nc2cc(C)ccc2OC)cc1,2,0,0,-2,0,-2,nt,nt
CCOc1ccc(NC(=O)CN(C)C(=O)Cc2n[nH]c(=O)c3ccccc23)cc1OCC,2,1,5,2,0,0,nt,nt
CCn1cnc2cc(NCc3ccc(Br)cc3)ccc21,3,nt,1,5,2,-1,nt,nt
